Screening results: PubChem, The Scripps Research Institute Molecular Screening Center
hgDAF-12 ag: H. glycines DAF-12 receptor agonists, primary screen, cell-based, luminescence, HEK293, GAL4 fusion, UAS-luciferase; Nuclear hormone receptor DAF-12 (Heterodera glycines), GAL4 fusion; HEK293 GAL4-hgDAF12 UAS-luciferase reporter, agonist luminescence; normalized to butyrate control; activation, % at 6.8 µM; 1.8% of 370,000 active;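 active = activation above a cutoff set at the mean of all screened compounds plus 3 SD, cut at about 10% in these data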;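 also: 0% = DMSO wells and 100% = sodium butyrate wells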
hcDAF-12 act: H. contortus DAF-12 nuclear receptor activators, primary screen, cell-based, luminescence, HEK293, lit1-tk-luc reporter | HEK293 hcDAF-12 lit1-tk-luc reporter; 0% DMSO, 100% Δ7-dafachronic acid | activation, % at 6.8 µM | 1.4% of 370,000 active | AID 652067, 2013;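 active = activation above the mean of all tested compounds plus 3 SD, cut at about 5.5% in these data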;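 also: 100% = response to 3 µM Δ7-dafachronic acid high control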
DAX1 inh-1: DAX1 (NR0B1) inhibitors, primary screen, cell-based, HEK293, Gal4-DAX1, luciferase luminescence; Nuclear receptor subfamily 0 group B member 1 (Homo sapiens), P51843; HEK293 Gal4-DAX1 luciferase reporter; inhibition, % at 6.75 µM; 0.99% of 340,000 active; AID 504766, 2011;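 active = inhibition above the mean over all tested compounds plus 3 SD, cut at about 4.2% in these data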;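 also: 0% = DAX1-transfected cells with DMSO and 100% = empty-vector control cells with DMSO; inhibition shows as a rise in luminescence from relieved DAX1 repression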
Target sequence (P51843 207-470 limits assumed): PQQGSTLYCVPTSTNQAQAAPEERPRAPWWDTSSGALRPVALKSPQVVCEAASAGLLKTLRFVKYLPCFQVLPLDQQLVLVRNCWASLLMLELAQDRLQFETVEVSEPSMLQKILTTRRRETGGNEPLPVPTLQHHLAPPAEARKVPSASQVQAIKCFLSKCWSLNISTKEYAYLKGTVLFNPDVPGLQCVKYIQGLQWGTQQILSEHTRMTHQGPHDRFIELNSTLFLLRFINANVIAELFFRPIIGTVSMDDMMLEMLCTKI
DAX1 inh-2: DAX1 (NR0B1) inhibitors on StAR promoter, primary screen, cell-based, luminescence, SF-1 (NR5A1), full-length DAX-1; HEK293T StAR-luciferase reporter, SF-1/DAX-1 repression relief; inhibition, % at 6.8 µM; 1.1% of 370,000 active; AID 652010, 2013;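 active = inhibition above the mean over all tested compounds plus 3 SD, cut at about 3.6% in these data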;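 also: 0% = DAX-1 cells with DMSO and 100% = cells lacking DAX-1 with DMSO; higher inhibition means more luminescence from relief of DAX-1 repression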
ssDAF12 agonist: S. stercoralis DAF-12 nuclear receptor activators, primary screen, cell-based, luminescence, HEK293, GRIP1 co-expression, lit1-tk-luc | HEK293 ssDAF-12/GRIP1 lit1-tk-luc reporter; % of 3 µM dafachronic acid response | Nuclear hormone receptor DAF-12 (Strongyloides stercoralis) | 1% of 370,000 active | activation, % at 6.8 µM | AID 652126, 2013;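 active = activation above the mean over all tested compounds plus 3 SD, cut at about 0.9% in these data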;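 also: 0% = DMSO-only wells and 100% = 3 µM delta7-dafachronic acid wells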
AHR act: AHR activators, primary screen, cell-based, luminescence, luciferase reporter, human; 2.5% of 320,000 active; activation, % at 5 µM; Aryl hydrocarbon receptor (Homo sapiens), P35869; AHR-responsive luciferase reporter cells; in the data active = activation above about 47%;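 also: 0% = vehicle wells and 100% = reference agonist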
LXR ag: LXR agonists, Gal4 luciferase reporter, confirmation, counter-screen for hcDAF-12 agonist project, cell-based, luminescence, HEK293, H. contortus campaign. shares compounds with hcDAF-12 act. HEK293 Gal4-LXR tk-luc reporter, 24 h; normalized: DMSO 0%, positive control 100%. activation, % at 6.8 µM. 3,400 tested, under 10 active;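 active = mean percent activation of the reporter above a cutoff set as the average over tested compounds plus their standard deviation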
hcDAF12 ag: H. contortus DAF-12 receptor agonists, confirmation, cell-based, luminescence, HEK293, lit1-tk-luc, triplicate; shares compounds with hcDAF-12 act; HEK293 hcDAF-12 lit1-tk-luc reporter; % of Δ7-dafachronic acid response; activation, % at 6.8 µM; 61% of 3,400 active;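 active = mean activation across triplicate tests above the threshold derived from the earlier primary screen, cut at about 5.5% in these data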;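 also: 0% = DMSO only wells and 100% = 3 µM Δ7-dafachronic acid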
hgDAF12 ag: H. glycines DAF-12 receptor agonists, confirmation, cell-based, luminescence, HEK293, GAL4-LBD fusion; shares compounds with hgDAF-12 ag; activation, % at 6.8 µM; HEK293 GAL4-hgDAF12 luciferase reporter, agonist mode; percent of butyrate response; AID 743050, 2013; 80% of 3,300 active;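 active = mean activation over triplicate wells above the hit cutoff derived from the earlier primary screen, cut at about 11% in these data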;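 also: 0% = DMSO low control and 100% = 2 mM sodium butyrate high control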
LXRb DAF12 ctr: LXR agonists, Gal4 luciferase reporter, confirmation, counter-screen for hgDAF-12 agonist project, cell-based, luminescence, HEK293, H. glycines campaign | shares compounds with hgDAF-12 ag | 24 h | 3,300 tested, under 10 active | activation, % at 6.8 µM;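 active = mean activation of the triplicate above a set limit carried over from the primary screen, none filed active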
Active calls of the source: *. Hits are enriched below; roughly 5.7% of the tested compounds scored in any of these assays.

What do the screens show for `O=C(O)c1cc(-c2cccs2)nn1-c1ccccc1`?
hgDAF-12 ag: -1; hcDAF-12 act: 0; DAX1 inh-1: 1; DAX1 inh-2: 0; ssDAF12 agonist: -1; AHR act: 2

How did CSC(=NC#N)N1CCN(c2ccc([N+](=O)[O-])cc2)CC1 do in these assays?
hgDAF-12 ag: 0; hcDAF-12 act: -1; DAX1 inh-1: 0; DAX1 inh-2: -2; ssDAF12 agonist: -1; AHR act: -2

What do the screens show for `O=C(Nc1ccc2ccccc2c1)c1ccc(Cl)cc1`?
hgDAF-12 ag: 16*; hcDAF-12 act: 6.8*; DAX1 inh-1: 4; DAX1 inh-2: 3.8*; ssDAF12 agonist: 1.7*; AHR act: -3; LXR ag: 2; hcDAF12 ag: 9.4*; hgDAF12 ag: 22*; LXRb DAF12 ctr: 1

How did O=C(NCCc1c[nH]c2ccccc12)c1ccc2c(c1)OCO2 do in these assays?
hgDAF-12 ag: 15*; hcDAF-12 act: 11*; DAX1 inh-1: 2; DAX1 inh-2: 2; ssDAF12 agonist: 1.3*; AHR act: 42; LXR ag: 1; hcDAF12 ag: 9.8*; hgDAF12 ag: 18*; LXRb DAF12 ctr: 1

How did O=C(Nc1ccc2c(c1)OCCO2)c1cccc(Cl)c1 do in these assays?
hgDAF-12 ag: 18*; hcDAF-12 act: 9.9*; DAX1 inh-1: 3; DAX1 inh-2: 2; ssDAF12 agonist: 0; AHR act: 9; LXR ag: 1; hcDAF12 ag: 4; hgDAF12 ag: 15*; LXRb DAF12 ctr: 1

What do the screens show for `Clc1ccc(/C=N/Nc2ncnc3ccccc23)cc1Cl`?
hgDAF-12 ag: 16*; hcDAF-12 act: 10*; DAX1 inh-1: 12*; DAX1 inh-2: 3; ssDAF12 agonist: 1.1*; AHR act: 58*; LXR ag: 1; hcDAF12 ag: 7.0*; hgDAF12 ag: 20*; LXRb DAF12 ctr: 1

How did O=C(COC(=O)Cc1c(F)cccc1Cl)NCc1ccc2c(c1)OCO2 do in these assays?
hgDAF-12 ag: 0; hcDAF-12 act: 1; DAX1 inh-1: 0; DAX1 inh-2: -1; ssDAF12 agonist: -1; AHR act: -1

Results for COCCN(C(=O)c1cc(CN2C(=O)c3ccccc3C2=O)ccc1OC)c1c(N)n(CC(C)C)c(=O)[nH]c1=O ?
hgDAF-12 ag: -2; hcDAF-12 act: 0; DAX1 inh-1: 0; DAX1 inh-2: 0; ssDAF12 agonist: 0

Results for Cc1ccsc1/C=N/n1c(-c2ccco2)n[nH]c1=S ?
hgDAF-12 ag: 1; hcDAF-12 act: -1; DAX1 inh-1: 0; DAX1 inh-2: 1; ssDAF12 agonist: -1; AHR act: 2
